In PubChem BioAssay (NCI) one finds growth data, which are given here for eight compounds.

About 83,000 compounds went through this panel and 20% of them were active in at least one assay; those are over-represented in the sample as a whole.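 In brief: 96-well plates, 48 h treatment, single concentration, percent growth endpoint.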 A number with no mark means an inactive call. Calls of active or inactive are those of the source. How the source made its calls: active means growth percent below 10; inactive means the rest.

Common to all, as to assay: NCI-60 one-dose screen, 48 h (100 = growth as untreated, 0 = no growth, -100 = all killed)
Common to all, as to details: 10 µM unless noted

For assay [1], the system named is DU-145 prostate.
The test system of assay [2] is K-562 leukemia.
Assay [3] concerns MALME-3M melanoma.
Assay [4] deals with MDA-MB-231 breast.
For assay [5], the system named is RXF 393 renal.
In assay [6] the test system is SF-268 CNS.
The test system of assay [7] is SF-295 CNS.
The test system of assay [8] is SF-539 CNS.
Assay [9] concerns UACC-257 melanoma.
The test system of assay [10] is M14 melanoma.
Assay [11] deals with HCT-15 colon.
In assay [12] the test system is HT29 colon.
In assay [13] the test system is SNB-75 CNS.
In assay [14] the test system is SNB-19 CNS.
Assay [15] concerns U251 CNS.
In assay [16] the test system is PC-3 prostate.
The subject of assay [17] is SK-MEL-5 melanoma.
For assay [18], the system named is UACC-62 melanoma.
In assay [19] the test system is LOX IMVI melanoma.
Assay [20] has as its system SK-MEL-28 melanoma.

Take `CCCSc1nnc(-c2sc3nc4ccccc4n3c2C)o1`: the growth in assay [1] was 103%; in assay [2], 97.4%; in [3], 116%; in [4], 108%; in assay [5] it was 87.3%; in assay [6], 115%. Further, the growth in assay [7] was 105%; in assay [8] it was 108%; in assay [9], 102%; in assay [10], 106%; in [11] it was 99.2%; in [12] it was 110%. For the same compound, the growth in assay [13] was 95.6%; in assay [14] it was 99.8%; in assay [15], 113%; in assay [16] it was 105%; in assay [17], 98.5%; in assay [18], 94.5%. The figures for the growth in [19] and in assay [20] were 113% and 110%, respectively.

On to `CCOc1ccc(-c2cc(-c3cc(C(C)C)c(O)cc3C)nn2-c2ccc(S(N)(=O)=O)cc2)cc1`, for which the growth is 34.6% in [1]; 12.4% in assay [2]; 65.8% in assay [3]; 37.5% in assay [4]; 38.9% in [5]; 44.1% in assay [6]. The growth in [7] was 35.6%; in [8] it was 11.9%; in [9], 46.8%; in [10], 49.3%; in assay [11] it was 4.81% (active); in [12] it was 98.5%. Also, the growth is 32.6% in assay [13]; 49% in [14]; 27.8% in assay [15]; 42.4% in [16]; 26.3% in [17]; 24% in assay [18]. In addition, the values for the growth in [19] and in assay [20] were 17.9% and 58.5%, respectively.

For the compound `Nc1nn2c(-c3cc4cc(Br)ccc4oc3=O)ccnc2c1N=Nc1ccc(Br)cc1`, the growth in assay [1] is 36.8%; in assay [2], 32.4%; in assay [3] it was 52.1%; in assay [4], -43.8% (active); in assay [5], -31.4% (active); in assay [6], 26.9%. Besides, the growth in [7] was -37% (active); in assay [8], -71.4% (active); in assay [9], 87.8%; in assay [10] it was 42.4%; in assay [11], 31.8%; in [12], 28.8%. Further, the growth in [13] was 7.89% (active); in assay [14] it was -1.72% (active); in [15], 6.85% (active); in [16], 47.7%; in [17] it was 22.7%; in assay [18], 48.9%. Also, the growth in assay [19] is 18%; in assay [20] it was 20.5%.

With `Cn1cc(-c2cc(N)n3nc(-c4c[nH]c5ccccc45)cc3n2)c2ccccc21`, the growth in assay [1] was -89.1% (active); in assay [2] it was 11.4%; in assay [3] it was -94.8% (active); in [4] it was -89.8% (active); in assay [5], -72.5% (active); in assay [6], -51.3% (active). For the same compound, the growth in [7] was -90.3% (active); in assay [8] it was -99.5% (active); in [9], -92% (active); in assay [10], -81.5% (active); in assay [11], -68.5% (active); in assay [12], -68.2% (active). The growth in assay [13] is -46.8% (active); in assay [14], -88.7% (active); in assay [15] it was -93.1% (active); in assay [16], -50.2% (active); in assay [17] it was -92.5% (active); in assay [18], -96.5% (active). Further, the values for the growth in [19] and in assay [20] were -78.2% (active) and -98.8% (active), respectively.

As for `COc1ccc(NC2=C(I)C(=O)C(C)=C(C)C2=O)cc1`, the growth in assay [1] was 86.2%; in assay [2] it was 1.44% (active); in assay [3], 77.7%; in assay [4], -8.44% (active); in assay [5], 58.6%; in assay [6], 45.3%. Further, the growth in assay [7] was 79%; in assay [8], -28.1% (active); in assay [9], -14.2% (active); in assay [10], 96.1%; in [11], 64.3%; in [12], 101%. The growth in assay [13] is 86.3%; in [14], 81.2%; in assay [15], 25.9%; in [16], 10.2%; in assay [17], -44.6% (active); in assay [18], 33.3%. The growth in assay [19] was 2.42% (active); in [20], 52.6%.

Regarding `CN(C)CCCNC(=S)Nc1ccc(/C=C/c2ccc(Cl)cc2)cc1`, the growth was -61.8% (active) in [1]; 4.54% (active) in assay [2]; -95% (active) in assay [3]; -100% (active) in assay [4]; -25.8% (active) in [5]; 0.261% (active) in [6]. Moreover, the growth is -51.7% (active) in assay [7]; -68.6% (active) in assay [8]; -79.9% (active) in assay [9]; -63.5% (active) in assay [10]; -93.8% (active) in [11]; -51.4% (active) in assay [12]. Also, the growth was 8.9% (active) in assay [13]; -35.2% (active) in assay [14]; -2.11% (active) in assay [15]; -35.3% (active) in [16]; -98.6% (active) in [17]; -82.3% (active) in assay [18]. Besides, the growth was -64.5% (active) in assay [19] and -97.6% (active) in [20].

As for `Nc1nn2c(-c3cc4cc(Br)ccc4oc3=O)ccnc2c1N=Nc1ccc(S(N)(=O)=O)cc1`, the growth was 99.7% in assay [1]; 53.9% in assay [2]; 70.5% in assay [3]; -8.56% (active) in assay [4]; 87.1% in assay [5]; 78.5% in [6]. For the same compound, the growth in assay [7] is 62.2%; in assay [8], 55.1%; in assay [9], 101%; in [10], 62.2%; in assay [11] it was 103%; in [12] it was 92.4%. Further, the growth in [13] is 116%; in assay [14], 41.6%; in assay [16] it was 87.5%; in assay [17], 63.7%; in [18], 83.7%; in assay [19], 63.8%. In addition, the growth in [20] is 80.7%.

For `CC[C@]12C=CCN3CC[C@@]4(c5ccc(OC)cc5N(C)[C@H]4[C@@](O)(C(=O)OC)[C@@H]1OC(=O)CCCC[P+](c1ccc(F)cc1)(c1ccc(F)cc1)c1ccc(F)cc1)[C@@H]32`, the growth in assay [1] is 36.4%; in assay [2], 17.1%; in [3], -55.9% (active); in assay [4], 2.85% (active); in assay [5], -9.93% (active); in [6], 28.1%. Also, the growth in [7] was 78.5%; in [8], 16%; in assay [9] it was -50.7% (active); in assay [10], 19.7%; in assay [11] it was 102%; in assay [12] it was 15.9%. In addition, the growth in assay [13] was -5.3% (active); in [14], 6.61% (active); in assay [15] it was 13%; in assay [16], 15.7%; in assay [17], -59.7% (active); in assay [18], -69.6% (active). For the same compound, the values for the growth in assay [19] and in assay [20] were 25% and -54.9% (active), respectively.
